A short description of assay [1]: optical density shifts of acrAB sulA E. coli – strain DRC41, OD650, 48 h, E. coli filamentation inducer project, primary screen (AID 1152).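 Also: E. coli MC1000 strain DRC41 lacking acrAB efflux pump and sulA.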 To be noted: higher = more signal, called active from +8 up or from −8 down.
Assay [2] can be described thus: probe aLefty1 binding on compound microarray – biochemical, small-molecule microarray, 635/667 nm fluorescence, primary screen (AID 1153).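 Also: score merges spot fluorescence with signal-to-noise ratio from the scanned slide images.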 To be noted: higher = more signal.
Assay [3] is described as follows: plasmodial surface anion channel blockers, osmotic lysis – cell-based, P. falciparum Indochina, OD700, 1 h, primary screen (AID 1154). To be noted: P. falciparum Indochina infected RBC osmotic lysis, higher = more signal, called active from +8 up or from −8 down.
Assay [4] can be described thus: plasmodial surface anion channel blockers, osmotic lysis – cell-based, P. falciparum Indochina, OD700, 2 h, primary screen (AID 1155).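 Also: lysis reports solute entry through the parasite surface anion channel PSAC.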 The following applies: P. falciparum Indochina infected erythrocytes, higher = more signal, called active from +8 up or from −8 down.
Assay [5] can be described thus: changes in parasitized red cell lysis, either direction – P. falciparum Indochina, OD700, 3 h, PSAC antagonist project, primary screen (AID 1156). To be noted: P. falciparum-infected erythrocytes, osmotic lysis, higher = more signal, called active from +8 up or from −8 down.
Assay [6] is described as follows: plasmodial surface anion channel blockers, osmotic lysis – cell-based, P. falciparum Indochina, OD700, 18 h, primary screen (AID 1157). To be noted: P. falciparum Indochina infected erythrocytes, osmotic lysis OD700, 18 h; higher = more signal, called active from +8 up or from −8 down.
A short description of assay [7]: S6 kinase pathway phospho-S6 level changes – cell-based, A549, cytoblot, luminescence, serum-stimulated, primary screen (AID 1158).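 Also: serum-stimulated A549 lung adenocarcinoma cells; signal is phosphorylated S6 detected by cytoblot immunostaining with HRP secondary.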 The following applies: 5 h, higher = more signal.
Assay [8] addresses NADPH oxidase 2 (Homo sapiens) (UniProt P04839). Nature of the assay: compounds shifting NOX2 Amplex Red fluorescence – cell-based, HEK293-NOX2, PMA-stimulated, NOX inhibitor project, primary screen (AID 1159). Also: test concentration not given here. To be noted: 45 min, higher = more signal, called active from +8 up or from −8 down.
The target in assay [9] is NADPH oxidase 4 (Homo sapiens) (UniProt Q9NPH5). The experiment in a line: compounds shifting NOX4 Amplex Red fluorescence – cell-based, HEK293-NOX4, tetracycline-induced, NOX inhibitor project, primary screen (AID 1160). To be noted: HEK293-NOX4, Amplex Red H2O2 fluorescence, 45 min; higher = more signal, called active from +8 up or from −8 down.
Chain of NADPH oxidase 4 (Homo sapiens) (Q9NPH5 whole entry, looked up): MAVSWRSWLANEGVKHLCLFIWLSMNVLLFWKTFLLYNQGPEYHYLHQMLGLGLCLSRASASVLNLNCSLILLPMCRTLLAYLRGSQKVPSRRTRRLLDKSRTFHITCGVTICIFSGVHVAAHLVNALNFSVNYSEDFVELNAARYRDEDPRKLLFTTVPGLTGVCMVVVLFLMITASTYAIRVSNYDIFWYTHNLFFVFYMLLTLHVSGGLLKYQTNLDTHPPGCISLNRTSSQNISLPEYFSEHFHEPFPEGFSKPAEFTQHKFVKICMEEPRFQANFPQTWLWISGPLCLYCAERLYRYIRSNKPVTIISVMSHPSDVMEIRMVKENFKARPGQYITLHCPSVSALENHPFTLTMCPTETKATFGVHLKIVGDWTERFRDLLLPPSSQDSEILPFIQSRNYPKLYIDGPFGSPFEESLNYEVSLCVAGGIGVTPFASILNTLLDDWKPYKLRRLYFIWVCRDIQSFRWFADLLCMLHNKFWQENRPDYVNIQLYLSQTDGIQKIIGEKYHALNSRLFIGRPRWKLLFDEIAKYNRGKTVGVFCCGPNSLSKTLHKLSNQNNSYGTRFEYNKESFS
The target of assay [10] is NADPH oxidase 5 (Homo sapiens) (UniProt Q96PH1). The experiment in a line: compounds shifting NOX5 Amplex Red fluorescence – cell-based, HEK293-NOX5, NOX inhibitor project, primary screen (AID 1161). To be noted: HEK293-NOX5, ionomycin, 45 min, higher = more signal.
Chain of NADPH oxidase 5 (Homo sapiens) (Q96PH1 whole entry, looked up): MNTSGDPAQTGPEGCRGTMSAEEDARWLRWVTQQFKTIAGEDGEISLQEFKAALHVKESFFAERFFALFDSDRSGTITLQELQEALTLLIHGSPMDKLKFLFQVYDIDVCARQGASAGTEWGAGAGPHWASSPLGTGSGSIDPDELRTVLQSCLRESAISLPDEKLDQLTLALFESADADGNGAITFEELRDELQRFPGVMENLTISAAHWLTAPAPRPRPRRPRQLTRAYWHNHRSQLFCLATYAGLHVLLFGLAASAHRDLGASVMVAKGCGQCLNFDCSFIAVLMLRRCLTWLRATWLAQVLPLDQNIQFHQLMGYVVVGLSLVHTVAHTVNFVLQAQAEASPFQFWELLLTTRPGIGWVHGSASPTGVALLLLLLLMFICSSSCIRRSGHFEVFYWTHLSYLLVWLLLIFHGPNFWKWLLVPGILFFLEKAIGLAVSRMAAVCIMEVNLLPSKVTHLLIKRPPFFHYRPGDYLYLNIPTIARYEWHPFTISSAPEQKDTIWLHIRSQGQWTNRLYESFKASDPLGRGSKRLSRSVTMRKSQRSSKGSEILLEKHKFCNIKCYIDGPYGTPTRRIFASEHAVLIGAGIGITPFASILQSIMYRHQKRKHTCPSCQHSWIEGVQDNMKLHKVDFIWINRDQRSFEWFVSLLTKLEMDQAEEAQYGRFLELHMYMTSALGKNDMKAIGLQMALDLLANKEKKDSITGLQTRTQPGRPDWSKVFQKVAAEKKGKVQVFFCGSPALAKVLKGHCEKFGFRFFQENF
Assay [11] can be described thus: compound effects on lung adenocarcinoma cell viability – A549, calcein-AM fluorescence, 48 h, basal, profiling panel (AID 1162). Also: test concentration not given here. To be noted: higher = more signal.
Assay [12] can be described thus: compound effects on differentiated 3T3-L1 adipocyte viability – cell-based, 3T3-L1 adipocytes, calcein-AM fluorescence, 48 h, basal, profiling panel (AID 1163). Also: test concentration not given here. To be noted: 3T3-L1 adipocytes viability, higher = more signal.
Assay [13] can be described thus: compound effects on hepatocellular carcinoma cell viability – HepG2, calcein-AM fluorescence, 48 h, basal, profiling panel (AID 1164). Also: test concentration not given here. To be noted: higher = more signal.
Assay [14] can be described thus: compound effects on multiple myeloma cell viability – MM1S, calcein-AM fluorescence, 48 h, basal, profiling panel (AID 1165).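 Also: viability of MM1S multiple myeloma cells under basal unstimulated conditions; test concentration not given here.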 The following applies: higher = more signal.
Assay [15] in a line: calcein-AM signal in unstimulated myeloma cells – cell-based, calcein-AM fluorescence, 48 h, PK04 Diversity Set, profiling panel (AID 1166).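 Also: cells grown under basal conditions without added stimulus; test concentration not given here.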 To be noted: RPMI8226 myeloma viability, higher = more signal.
Assay [16] is described as follows: JC-1 mitochondrial signal, unstimulated HepG2 cells – cell-based, JC-1 fluorescence, 24 h, 100 nL compound, profiling panel (AID 1167). Also: test concentration not given here. The following applies: HepG2 mitochondrial potential, higher = more signal.
Assay [17] in a line: JC-1 mitochondrial signal, unstimulated adipocytes – cell-based, JC-1 fluorescence, 3T3-L1 adipocytes, 24 h, 100 nL compound, profiling panel (AID 1168). Also: test concentration not given here. To be noted: JC-1 mitochondrial fluorescence, higher = more signal, called active from +8 up or from −8 down.
A short description of assay [18]: JC-1 mitochondrial signal, unstimulated myeloma cells – cell-based, JC-1 fluorescence, RPMI8226, 24 h, 100 nL compound, profiling panel (AID 1169). Also: test concentration not given here. The following applies: JC-1 mitochondrial potential fluorescence, higher = more signal.
Assay [19] can be described thus: JC-1 mitochondrial signal, unstimulated MM1S myeloma – cell-based, JC-1 fluorescence, 24 h, 100 nL compound, profiling panel (AID 1170). Also: test concentration not given here. To be noted: MM1S mitochondrial potential, higher = more signal.
Assay [20] in a line: resazurin metabolic signal in A549 cells – cell-based, resazurin fluorescence, 24 h, PK04 Diversity Set, profiling panel (AID 1171). Also: test concentration not given here. The following applies: A549 viability, higher = more signal, called active from +8 up or from −8 down. For orientation: The colour change of resazurin is a common sign of viable cells or microbes.

Active and inactive are the calls of the source.

Chain of NADPH oxidase 2 (Homo sapiens) (P04839 whole entry, looked up): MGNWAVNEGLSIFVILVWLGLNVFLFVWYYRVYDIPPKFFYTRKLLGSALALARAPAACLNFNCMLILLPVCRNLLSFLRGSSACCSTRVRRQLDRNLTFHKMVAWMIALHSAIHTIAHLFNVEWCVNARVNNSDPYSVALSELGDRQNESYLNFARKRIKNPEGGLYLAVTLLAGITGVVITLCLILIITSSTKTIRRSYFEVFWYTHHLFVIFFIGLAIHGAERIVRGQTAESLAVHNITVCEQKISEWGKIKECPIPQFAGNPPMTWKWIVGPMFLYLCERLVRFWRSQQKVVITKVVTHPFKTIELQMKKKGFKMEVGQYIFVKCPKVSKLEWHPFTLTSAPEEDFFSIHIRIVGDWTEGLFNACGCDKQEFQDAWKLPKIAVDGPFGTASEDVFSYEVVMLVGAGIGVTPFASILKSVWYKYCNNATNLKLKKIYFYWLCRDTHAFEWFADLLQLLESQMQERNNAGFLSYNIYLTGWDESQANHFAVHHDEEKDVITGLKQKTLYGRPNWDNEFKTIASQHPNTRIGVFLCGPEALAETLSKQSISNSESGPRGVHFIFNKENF

In the case of `CO[C@H]1O[C@H](CO)[C@@H](OC(=O)CCc2ccccc2)[C@@H]2OC(=O)[C@@H](Cc3ccccc3)C/C=C/C[C@H](Cc3ccccc3)C(=O)O[C@@H]12`, the z-score in assay [1] is 0.453 (inactive); in [3], 4.5 (inactive); in assay [4], 0.829 (inactive); in assay [5], 1.23 (inactive); in [6] it was 0.546 (inactive); in assay [7], 0.658. In addition, the z-score is -4.56 (inactive) in [8]; -0.97 (inactive) in assay [9]; -2 in assay [10]; 1.7 in assay [11]; 0.271 in assay [12]; 0.514 in assay [13]. Further, the z-score in assay [14] was -0.753; in [15], -0.711; in [16], 0.358; in assay [17], 0.669 (inactive); in [18] it was 0.578; in [19] it was -0.946. Moreover, the z-score in [20] is 1.2 (inactive). The same compound registered a composite z-score in [2] of -0.0054.

`O=C1C[C@]2(c3ccc([N+](=O)[O-])cc3)C(=O)N(C3CC3)c3cc(CO)ccc3[C@H]2N1CC12CC3CC(CC(C3)C1)C2`: the z-score was -0.829 (inactive) in assay [1]; 0.617 (inactive) in [3]; -0.0621 (inactive) in assay [4]; 0.474 (inactive) in assay [5]; 0.255 (inactive) in assay [6]; 0.204 in assay [7]. In addition, the z-score in assay [8] is 1.36 (inactive); in assay [9], -1.64 (inactive); in [10], 0.0712; in assay [11], 0.207; in assay [12] it was 0.368; in [13], -0.67. The z-score in assay [14] was 0.352; in [15], -0.947; in assay [16], -0.148; in assay [17] it was -0.837 (inactive); in [18], 0.787; in assay [19], -1.1. Moreover, the z-score in assay [20] is -0.452 (inactive). The composite z-score in [2] was 0.599.

For the compound `COC(=O)[C@@]1(Cc2ccc(OC)cc2)[C@H]2c3cc(C(=O)N(C)C)n(Cc4ccc(OC(F)(F)F)cc4)c3C[C@H]2CN1C(=O)c1ccccc1`, the z-score in assay [1] is -1.81 (inactive); in [3], 0.404 (inactive); in assay [4], 0.542 (inactive); in assay [5] it was 0.219 (inactive); in [6], 0.569 (inactive); in assay [7], -1.19. For the same compound, the z-score in [8] is 0.262 (inactive); in [9], -0.787 (inactive); in assay [10], -0.499; in [11] it was -1.34; in assay [12], -0.306; in assay [13], -0.77. Moreover, the z-score in [14] is -3.39; in assay [15] it was -4.11; in assay [16], -2.18; in assay [17] it was -0.922 (inactive); in assay [18], -0.791; in assay [19], -2.79. The z-score in [20] is -1.36 (inactive). For the same compound, the composite z-score in assay [2] was 0.407.

Consider `C=C(COC)/C(=C/C[C@H](OC(=O)c1ccncc1)c1ccccc1OCCO)c1cc(C(=O)OC)ccc1OC`, for which the z-score is -0.604 (inactive) in assay [1]; 14 (active) in [3]; 2.43 (inactive) in assay [4]; 2.72 (inactive) in [5]; 0.773 (inactive) in [6]; 0.0976 in assay [7]. Further, the z-score in assay [8] is -1.21 (inactive); in assay [9], 0.0788 (inactive); in [10] it was -1.62; in assay [11], -0.0954; in [12], 0.0589; in [13], -0.0472. Moreover, the z-score is -3.34 in assay [14]; -1.58 in [15]; 1.94 in assay [16]; -0.658 (inactive) in assay [17]; -0.596 in assay [18]; -0.159 in [19]. Also, the z-score in assay [20] was 0.315 (inactive). In [2], this compound yielded a composite z-score of 0.307.

Turning to `COc1ccc(C#Cc2ccc3c(c2)[C@]2(C(=O)N3)[C@H](C(=O)O)[C@H]3C(=O)O[C@H](c4ccccc4)[C@H](c4ccccc4)N3[C@@H]2c2ccc(O)cc2)cc1`, the z-score in assay [1] is 0.384 (inactive); in assay [3], -2.35 (inactive); in [4], -2.47 (inactive); in assay [5] it was -8.72 (active); in assay [6], -2.8 (inactive); in assay [7], 2.29. The z-score is 0.479 (inactive) in assay [8]; -3.77 (inactive) in assay [9]; -1.13 in [10]; -0.483 in assay [11]; 1.65 in assay [12]; -0.176 in [13]. Further, the z-score in [14] was -2.61; in assay [15] it was -3.91; in [16] it was -3.99; in assay [17] it was -1.15 (inactive); in [18] it was -0.85; in assay [19] it was -0.623. The z-score in assay [20] is 0.199 (inactive). In assay [2], the composite z-score was found to be 0.174.

`C=C[C@@H](OC)[C@H](OC(=O)Nc1ccc(OC)cc1)c1ccc(O)c(F)c1`: the z-score in assay [1] was 0.308 (inactive); in assay [3], 3.98 (inactive); in assay [4], 0.517 (inactive); in [5], 0.241 (inactive); in assay [6], 0.475 (inactive); in assay [7], -0.012. For the same compound, the z-score in assay [8] was -1.79 (inactive); in [9] it was 0.787 (inactive); in assay [10], 3.63; in assay [11], -0.705; in assay [12], 0.792; in assay [13], -0.723. The z-score in assay [14] was -2.17; in assay [15], -2.47; in [16] it was -2.82; in assay [17] it was -1.1 (inactive); in [18], -0.276; in [19] it was -0.0233. Also, in assay [20], the z-score is -0.0973 (inactive). Moreover, in assay [2], the composite z-score is 0.0774.

Consider `O=C1CS(=O)(=O)C(c2cccc([N+](=O)[O-])c2)N1c1ccccc1` (stereo not given), for which the z-score was 2.48 (inactive) in [1]; -0.625 (inactive) in assay [3]; -1.38 (inactive) in [4]; -0.903 (inactive) in assay [5]; -1.68 (inactive) in [6]; 1.93 in assay [7]. For the same compound, the z-score in assay [8] was 0.227 (inactive); in assay [9], 0.38 (inactive); in assay [10] it was 1.79; in [11] it was 1.02; in [12], 0.116; in assay [13], 1.46. The z-score in [14] was 0.637; in assay [15], 1.22; in assay [16], 1.24; in [17], -0.662 (inactive); in assay [18], -0.141; in assay [19], 2.21. Besides, in assay [20], the z-score was 0.0249 (inactive). The composite z-score in assay [2] came to 0.683.

In the case of `CCCC[C@@H](O)C1=C(COC)C[C@H]2C(=O)N(Cc3ccccc3)C(=O)[C@H]2[C@H]1CO`, the z-score in [1] was 0.878 (inactive); in assay [3], 1.83 (inactive); in assay [4], -0.384 (inactive); in assay [5], -0.157 (inactive); in [6], 0.133 (inactive); in assay [7] it was 0.304. In addition, the z-score is -0.725 (inactive) in [8]; 0.282 (inactive) in assay [9]; 0.373 in assay [10]; 0.449 in assay [11]; -1 in assay [12]; 1.35 in assay [13]. The z-score is 0.887 in assay [14]; 0.105 in assay [15]; -0.0934 in [16]; 0.0385 (inactive) in assay [17]; -0.851 in assay [18]; -1.35 in assay [19]. In addition, the z-score in [20] was 0.0943 (inactive). The compound further showed a composite z-score in [2] of -0.103.

These data come from PubChem BioAssay.
